For some of these results: Potency and affinity values are given separately. The source made the active and inactive calls. Unless noted, no cut-off is given here; in the data, nearly all actives have IC50 up to about 0.98 µM.
Test system: not listed separately
Test: inhibition of 3D7 malaria parasite growth – strain 3D7 (AID 2306; call rule not given here;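 note: 0% = DMSO wells and 100% = chloroquine plus artemisinin control wells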)
Conditions: P. falciparum 3D7 erythrocytic growth, LDH absorbance, 72 h; at 2 µM; hits give high values

Growth inhibition, active:
O=C(NCc1cccc(F)c1)Nc1cccc(-c2ccc(-c3nc4ccc(F)cc4[nH]3)cc2)c1 84%
CCCCCC(=O)N1CCOC(CCN2CCc3c(c4ccccc4n3C)C2)(c2ccc(Cl)c(Cl)c2)C1 (stereo not drawn) 95%
CC(=O)Oc1c(C2CCN(CCCCNC(=O)c3ccc(NC(=O)c4ccc(Cl)cc4)cc3)CC2)ccc2ccccc12 101%

Molecular target: Calcium-dependent protein kinase 1 (Plasmodium falciparum (isolate 3D7)) (UniProt P62344)
Test: PfCDPK1 kinase inhibitors, biochemical, TCAMS library (AID 1159585);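 note: inhibitors leave more ATP so luminescence rises with inhibition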
Conditions: recombinant PfCDPK1, Kinase-Glo ATP depletion luminescence

Calcium-dependent protein kinase 1 (Plasmodium falciparum (isolate 3D7)), sequence (P62344 whole entry, looked up): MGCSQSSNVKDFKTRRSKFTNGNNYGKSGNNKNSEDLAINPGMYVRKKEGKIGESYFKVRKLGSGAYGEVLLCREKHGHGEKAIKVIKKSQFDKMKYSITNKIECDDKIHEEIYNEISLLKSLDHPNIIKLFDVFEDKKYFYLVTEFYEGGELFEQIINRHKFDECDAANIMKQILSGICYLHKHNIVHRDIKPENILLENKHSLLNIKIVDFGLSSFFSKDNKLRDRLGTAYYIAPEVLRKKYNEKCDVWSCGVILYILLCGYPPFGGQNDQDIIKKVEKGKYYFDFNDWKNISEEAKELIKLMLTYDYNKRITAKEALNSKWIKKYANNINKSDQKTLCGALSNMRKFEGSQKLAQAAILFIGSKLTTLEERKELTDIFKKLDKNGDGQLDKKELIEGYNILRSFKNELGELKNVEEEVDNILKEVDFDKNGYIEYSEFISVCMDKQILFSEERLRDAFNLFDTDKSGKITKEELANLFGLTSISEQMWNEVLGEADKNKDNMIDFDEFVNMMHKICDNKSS

outcome, inactive:
CN1CCN(CCCN(Cc2ccc(-c3cccc(CNCc4ccc5c(c4)OCO5)c3)cc2)C(=O)NC2CCCCC2)CC1
Cc1[nH]c(C)c(-c2ccc(CCc3ccc(F)cc3F)cc2)c(=O)c1Cl
Cc1cc(OCCCN2CCC(NS(=O)(=O)c3cccc(Br)c3)CC2)c2ccccc2n1
CC(C)NCc1ccc(-c2cccc(NC(=O)c3cccc(C#N)c3)c2)cc1
CC(C)C[C@H](NC(=O)c1cc2ccccc2s1)C(=O)N[C@H]1CCN(Cc2ccc(OCCN3CCNCC3)c3ccccc23)C1
COc1ccc(OCCCCON2C(N)=NC(N)=NC2(C)C)cc1
Cc1ccc(C(=O)Nc2ccc(Cl)c(N3CCN(CCc4ccccc4)CC3)c2)cc1
Cc1ccc(C(C(=O)Nc2ccc(N3CCNCC3)c(Cl)c2)c2ccccc2)cc1 (stereo not drawn)
COc1cc(CNCCCCCCNCc2cc(OC)cc3ccccc23)c2ccccc2c1
COc1cc(C(=O)N2CC[C@@H](CCN3CCC4(CC3)CN(S(C)(=O)=O)c3ccccc34)C[C@H]2Cc2ccc(Cl)c(Cl)c2)cc(OC)c1OC
Cc1ccc2c(NN=CC=Cc3ccccc3)cc(C)nc2c1
OCCN1CCN(Cc2ccc(-c3ccc(-c4nc5ccc(C(F)(F)F)cc5[nH]4)s3)cc2)CC1
NC1=NC2(CCCCC2)N(OCCCOc2cccc3ccccc23)C(N)=N1
Cc1cccc2[nH]c(-c3cccc(-c4ccc(NC(=O)Cc5ccon5)cc4)c3)nc12
COc1ccc2nccc([C@@H](O)CN3CCC(NC(=O)c4cc5ccccc5[nH]4)CC3)c2c1
O=C(NCCc1ccc(Cl)c(Cl)c1)C1CCCN(C(=O)c2ccc(O)c(-c3ccc(Cl)c(Cl)c3)c2)C1 (stereo not drawn)
CCCc1cc(Cc2cnc(N)nc2N)cc(CCC)c1OCCCCCC(=O)OCC
CCCCc1ccc(-c2ccc(-c3c(C)[nH]c(C)c(Br)c3=O)cn2)cc1
Cc1cc(NN=Cc2ccccn2)c2cc(C(F)(F)F)ccc2n1
O=C(Nc1ccsc1)Nc1cccc(-c2cccc(-c3nc4ccc(C(F)(F)F)cc4[nH]3)c2)c1
COc1cc(NC(=O)C(c2ccc(Cl)cc2)C(C)C)cc(OC)c1 (stereo not drawn)
CC(C)(C)C1CC(=O)C[C@@H]2C(=O)N(c3ccc(Br)cc3)C(=O)[C@H]12 (stereo partly drawn)
COc1ccc(O)c(C(=O)c2cc(C(=O)NC3CCCCC3)c(=O)n(C3CCCCC3)c2)c1
COc1ccccc1NC(=O)Nc1ccc(-c2ccc(-c3nc4c(C)cccc4[nH]3)s2)cc1
COc1cc2c(C3CCN(CC4CCC(NC(=O)/C=C/c5ccc(Cl)c(Cl)c5)CC4)CC3)c[nH]c2cn1 (stereo not drawn)
COCC(C)n1c(SCC(=O)Nc2cc(C(F)(F)F)ccc2Cl)nc2ccccc2c1=O (stereo not drawn)
COc1ccc(-n2cc(CNCCCn3ccnc3)c(-c3cccc(F)c3)n2)cc1
COc1cc(Cc2cnc(N)nc2N)cc(OCCCCC2SC(=O)NC2=O)c1OC (stereo not drawn)
COc1ccc2nccc([C@@H](O)CN3CCC(NCc4nc5cc(F)ccc5o4)CC3)c2c1
N=C(N)c1cc(Br)cc(NC(=O)Nc2cc(Br)cc(C(=N)N)c2)c1
CS(=O)(=O)c1ccc(CNCc2ccc(-c3cccc(-c4nc5ccc(F)cc5[nH]4)c3)cc2)cc1
CC(C)(C)c1ccc(NC(=O)c2cccc(CN3CCN(Cc4cccc(O)c4)CC3)c2)cc1
COc1cc(C(=O)NC2CCN(Cc3ccccc3)CC2)ccc1-c1cc2cc(Cl)c(Cl)cc2[nH]1
COc1cc(NC(=O)c2sc(-c3ccc(Cl)cc3)cc2NC(=O)CN2CCCC2)ccc1OCCN1CCCC1
O=[N+]([O-])c1ccc(Nc2nc(NN=Cc3ccc(-c4ccc([N+](=O)[O-])cc4)o3)nc(Nc3ccccc3)n2)cc1
CN1CCN(CCCN(Cc2ccc(-c3cccc(CNC4CCCC4)c3)cc2)C(=O)/C=C/c2ccccc2)CC1
CC(C)(C)c1ccc(CN2CCCCC(NC(=O)c3cc(-c4cccc(Cl)c4)cs3)C2)cc1 (stereo not drawn)
O=C(NCc1cccc(F)c1)Nc1cccc(-c2ccc(-c3nc4ccc(F)cc4[nH]3)cc2)c1
CCCCCC(=O)N1CCOC(CCN2CCc3c(c4ccccc4n3C)C2)(c2ccc(Cl)c(Cl)c2)C1 (stereo not drawn)
CC(=O)Oc1c(C2CCN(CCCCNC(=O)c3ccc(NC(=O)c4ccc(Cl)cc4)cc3)CC2)ccc2ccccc12

Reference: PubChem BioAssay
